The whole screen tested about 350,000 compounds, of which about 31,000 (8.9%) were called active. About 15% were inconclusive and are not listed. Calls follow the shape of the dose curve; as a rule, active = well fitted inhibition curve with a large enough effect; inconclusive = small, poorly fitted or top-dose-only effect; inactive = no such curve, though single readings can be large or run the other way. The list comes from a sample in which actives are over-represented; it also holds similar structures and randomly drawn compounds. A call without a number means that no potency is given here. More than one record can exist for a structure, and the calls need not agree.
Potency is read from the fitted curve at half-maximal effect.

Chain of Histone-lysine N-methyltransferase EHMT2 (Homo sapiens) (Q96KQ7 913-1193 limits assumed): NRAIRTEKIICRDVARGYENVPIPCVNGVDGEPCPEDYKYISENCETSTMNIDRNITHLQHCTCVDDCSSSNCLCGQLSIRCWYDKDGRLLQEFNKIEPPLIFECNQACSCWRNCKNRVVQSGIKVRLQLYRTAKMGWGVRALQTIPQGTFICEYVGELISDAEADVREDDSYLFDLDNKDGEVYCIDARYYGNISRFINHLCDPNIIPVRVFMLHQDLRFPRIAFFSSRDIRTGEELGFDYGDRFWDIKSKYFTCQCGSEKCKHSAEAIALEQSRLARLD

This test concerns the target Histone-lysine N-methyltransferase EHMT2 (Homo sapiens) (UniProt Q96KQ7). Description: qHTS Assay for Inhibitors of Histone Lysine Methyltransferase G9a. Also: nearly all actives have a fitted effect of over 75% in size. The following applies: G9a H3K9 monomethylation, AlphaScreen, 2 h; series mostly up to 59 µM. A digest of the protocol:
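Readings reflect AlphaScreen signal from monomethyl-H3K9 antibody detection. HMT at 20 nM; substrate b-H3K9 500 nM; cofactor SAM 20 uM; 2 h RT reaction; compounds tested as titrations in qHTS with 15 min preincubation.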
For orientation: In qHTS, concentration-response curves come from the screen itself.
On to `Cc1ccc(NC(=O)Cn2c(=O)n(-c3ccccc3)c(=O)c3c4c(sc32)CCCC4)cc1`, for which the Potency entry is “inactive”.

Regarding `Cc1cc2c(cc1S(=O)(=O)CCC(=O)Nc1ccc(OC(F)(F)F)cc1)OCC(=O)N2`, the Potency result was “inactive”.

Turning to `COc1ccc2c(CC(=O)Nc3nnc(C4CC4)s3)coc2c1`, the Potency result is “inactive”.

Consider `CCOc1cc2[nH]c(=O)n(Cc3ccc(C(=O)NCCN(CC)CC)cc3)c(=O)c2cc1OCC`, for which the Potency entry was “inactive”.

On to `CCC(=O)N1CCc2cc(Br)cc(S(=O)(=O)NCc3ccc(Cl)cc3)c21`, for which the Potency result is “inactive”.

Turning to `COc1ccccc1CN1CCC(CNC(=O)c2cnn(-c3cccc(Cl)c3)c2C2CCN(C(=O)OC(C)(C)C)CC2)CC1`, the Potency result was “inactive”.

Take `O=C(Cn1c(=O)nc(-c2ccccc2)c2cc(Cl)ccc21)NCc1ccc(Cl)cc1`: the Potency entry is “inactive”.

As to `O=C(N1CCOCC1)N1CCOCC1`, the Potency entry was “inactive”.

With `COc1cc(-c2nn3c(-c4cccc(C)c4)nnc3s2)cc(OC)c1OC`, the activity, negative = inhibition is -23.6% [at 12.7 µM] (inactive).

As to `O=C(Nc1cccnc1)c1cccc(S(=O)(=O)N2CCCC2)c1`, the Potency entry was “inactive”.

Consider `CC(C)c1ccc(C2CC(=O)N3CN(C4CCCCC4)CSC3=C2C#N)cc1` (stereo not drawn), for which the Potency was 2.24 µM (active).

Regarding `CC1CCN(CC(O)COc2ccc(C(=O)c3ccccc3)cc2)CC1` (stereo not drawn), the activity, negative = inhibition was 3.75% [at 0.501 µM] (inactive).

In the case of `O=C(CSc1ncc(S(=O)(=O)c2ccc(Br)cc2)c(=O)[nH]1)Nc1ccc2c(c1)OCCO2`, the Potency result was “inactive”.

With `COc1ccc(CC(=O)N/N=C/c2cc([N+](=O)[O-])cc(Br)c2O)cc1`, the Potency entry is “inactive”.

Turning to `Cc1cc(N2CCN(S(=O)(=O)c3ccc(C)c(C)c3)CC2)c2ccccc2n1`, the activity, negative = inhibition is 22.6% [at 12.7 µM] (inactive).

On to `CN=c1scc(-c2cc(OC)ccc2OC)n1/N=C/c1c(C)[nH]c2ccccc12`, for which the Potency was 12.6 µM (active).

For the compound `COc1ccccc1-n1c(-c2ccc(C)cc2)cn2c3c(=O)n(C)c(=O)n(C)c3nc12`, the Potency entry was “inactive”.

With `CCOc1ccc(S(=O)(=O)NCCC(=O)NCC2CCCO2)cc1` (stereo not drawn), the activity, negative = inhibition was 28.8% [at 12.7 µM] (inactive).

For `COc1ccc(NC(=O)CN(C)C(=O)c2cc(C3CC3)nn2-c2ccccc2)cc1`, the activity, negative = inhibition was -2.32% [at 2.33 µM] (inactive).

Take `Cn1cccc1Cc1nnc(SCC(=O)NCCc2ccccc2)n1-c1ccc(F)cc1`: the Potency was 56.2 µM (active).

As to `Cc1cccc(N2CCN(C(=O)CCSCc3ccccc3F)CC2)c1C`, the Potency result was “inactive”.

With `O=C(CN1C(=O)c2cccc3cccc(c23)C1=O)N1CCCCC1`, the Potency entry was “inactive”.

For the compound `O=C(NCCc1ccc(F)cc1)c1ccc(S(=O)(=O)N2CCCCC2)cc1`, the Potency entry is “inactive”.

As to `Cc1nnc(NCCO)c2ccccc12`, the Potency entry is “inactive”.

As for `Cc1cc(C(=O)CCC(=O)NNC(=O)c2ccccc2O)c(C)s1`, the activity, negative = inhibition is 16.4% [at 102 µM] (inactive).

As for `COc1ccc(CC(=O)Nc2nc(-c3ccc(F)c(F)c3)cs2)cc1OC`, the Potency entry is “inactive”.

For the compound `CCOC(=O)N1CCN(C(=O)C(=O)Nc2sc3c(c2C#N)CC(C)(C)OC3)CC1`, the Potency is 12.6 µM (active).

For the compound `Cc1cccc(C(CC(=O)NCC2(c3ccccc3)CCCC2)c2ccccc2)c1O` (stereo not drawn), the Potency entry is “inactive”.

`CCOC(=O)c1[nH]c2ccc(OC)cc2c1NC(=O)CCN1CCN(Cc2ccccc2)CC1`: the activity, negative = inhibition is -13.9% [at 2.33 µM] (inactive).

For `CCOC(=O)c1sc(NC(=O)C2CSC3(C)CCC(=O)N23)nc1C` (stereo not drawn), the activity, negative = inhibition is 20.6% [at 12.7 µM] (inactive).

Consider `O=[N+]([O-])c1ccc(N2CCN(CC(O)COc3ccccc3)CC2)cc1` (stereo not drawn), for which the Potency entry is “inactive”.

Regarding `CCCNC(=O)C(CC)n1nc(CC)n2c(cc3oc(C)cc32)c1=O` (stereo not drawn), the Potency entry is “inactive”.

Regarding `COCC(C)N=CC1=C(O)CC(C)(C)CC1=O` (stereo not drawn), the Potency result is “inactive”.

On to `O=S(=O)(NCCc1nnc2ccc(SCc3ccc(Cl)cc3Cl)nn12)c1ccccc1`, for which the Potency result is “inactive”.

`Cc1cc(NS(=O)(=O)c2ccc(NC(=O)C(C)Oc3cccc(C)c3C)cc2)nc(C)n1` (stereo not drawn): the Potency result is “inactive”.

Take `COc1ccc(Br)cc1/C=N/Nc1ccc(Cl)c(C(=O)O)c1`: the Potency was 14.1 µM (active).

In the case of `COc1ccccc1/C=C/C(=O)NC(=S)N1CCOCC1`, the Potency result is “inactive”.

With `Cc1ccc(C(=O)CSc2nc(-c3ccccc3)nc3c2CCCC3)c(C)c1`, the Potency entry was “inactive”.

In the case of `Cc1occc1C(=O)NC1CCCN(Cc2ccc(CC(C)C)cc2)C1` (stereo not drawn), the Potency entry was “inactive”.

On to `COc1ccc(C(=O)NC2CCN(C(=O)Nc3ccc(F)cc3)CC2)cc1`, for which the activity, negative = inhibition was 10.1% [at 102 µM] (inactive).

Turning to `CCn1nc(NC(=O)c2ccco2)c2cc3ccc(C)cc3nc21`, the Potency was 50.1 µM (active).

For `Cc1ccc2c(CSc3nncs3)cc(=O)oc2c1`, the Potency is 50.1 µM (active).

On to `COc1ccc(Cc2nnc(NC(=O)Cc3cccs3)s2)cc1`, for which the Potency is 39.8 µM (active).

`N#Cc1cccc(CN2CCC(=O)N(CCO)CC2)c1`: the Potency result is “inactive”.

In the case of `COc1ccccc1C(=O)NCCC(=O)N(C)Cc1cccnc1`, the Potency result was “inactive”.

Regarding `Cc1ccc(C2CC2C(=O)NN)cc1` (stereo not drawn), the Potency entry was “inactive”.

Consider `O=C(CCc1ccccc1)Nc1nn[nH]n1`, for which the Potency result was “inactive”.

As to `COc1cccc(CNc2nccn(-c3ccc(OC)c(OC)c3)c2=O)c1`, the Potency result is “inactive”.

Turning to `CCOC(=O)c1ccccc1NC(=O)COC(=O)C(Cc1c[nH]c2ccccc12)NC(C)=O` (stereo not drawn), the Potency entry is “inactive”.

In the case of `CN1CCN(S(=O)(=O)c2cccc(C(=O)O)c2)CC1`, the activity, negative = inhibition was -49.6% [at 102 µM] (inactive).

On to `COc1ccccc1CNC(=O)c1ccccc1NC(=O)c1nsc2ccccc12`, for which the Potency result was “inactive”.

`CCOC(=O)C1CCCN(C(=O)c2ccc(-n3ccc4ccccc43)s2)C1` (stereo not drawn): the Potency result is “inactive”.

For `COC(=O)c1ccccc1NC(=O)c1cnn(-c2ccc(F)cc2)c1-n1cccc1`, the Potency entry is “inactive”.

Consider `COc1cc(NC(=O)CCn2nc(C)cc2C)cc(OC)c1OC`, for which the Potency entry was “inactive”.

Consider `COCCNC(=O)c1ccc(S(=O)(=O)c2ccc(Cl)cc2)c(NC(C)=O)c1`, for which the Potency result was “inactive”.

For the compound `COc1ccc(NC(=O)CSC2=Nc3ccccc3C3=NC(CC(=O)NCc4ccccc4OC)C(=O)N23)cc1Cl` (stereo not drawn), the Potency result was “inactive”.

Take `CC(C)(C)C(=O)N1CCC[C@@]1(CO)C(=O)O`: the Potency is 14.1 µM (active).

`CCOC(=O)CNC(=O)CSc1nnc(COc2ccc(Cl)cc2)n1CC`: the Potency is 20 µM (active).

Turning to `O=C(NCCc1ccccc1)c1ccc2c(c1)N(Cc1ccc(F)cc1)C(=O)c1ccccc1S2(=O)=O`, the Potency result was “inactive”.

On to `CC(=O)Nc1cccc(NC(=O)CSc2nccn2Cc2ccc3c(c2)OCO3)c1`, for which the Potency result is “inactive”.

Turning to `CCOC(=O)c1c(NC(=O)c2cc(-c3ccc(Cl)cc3)on2)sc2c1CCCC2`, the Potency was 6.31 µM (active).

Regarding `COc1ccc(-c2cc3ncccc3cn2)cc1`, the activity, negative = inhibition is -3.56% [at 0.501 µM] (inactive).

In the case of `CC(C)N(C(=O)c1ccc(-c2ccccc2F)cc1)C(C)C`, the Potency entry was “inactive”.

With `c1ccc(COc2nsnc2N2CCOCC2)cc1`, the Potency is 14.1 µM (active).

As to `CC1=NN(Cc2ccccc2)C(=O)/C1=C/c1ccc(N(C)C)cc1`, the Potency was 10 µM (active).

On to `CCN1CCN(C(=O)CSc2ccc(C)cc2)CC1`, for which the Potency result was “inactive”.

With `CCOC(=O)c1ccc(CN(Cc2ccccc2)S(=O)(=O)c2ccc(Cl)cc2)cc1`, the Potency result is “inactive”.

Turning to `C=CCOC(=O)C1=C(C)NC(SCC(=O)OCC)=C(C#N)C1c1ccc(C)cc1` (stereo not drawn), the Potency entry was “inactive”.

For `Cc1ccc(S(=O)(=O)n2nc(-c3ccc(Cl)cc3)nc2NCc2ccccc2)cc1`, the Potency result is “inactive”.

On to `Cc1ccc(NC(=O)CSc2nc3c(c(=O)[nH]2)CN(Cc2ccc4c(c2)OCO4)CC3)cc1C`, for which the Potency entry is “inactive”.

Turning to `O=C(Cc1ccc(-n2c(=O)[nH]c3ccccc3c2=O)cc1)N1CCN(c2cccc(Cl)c2)CC1`, the activity, negative = inhibition is -10.6% [at 12.7 µM] (inactive).

Take `CCOC(=O)C1CCCN(S(=O)(=O)c2ccc3c(c2)C(C)(C)C(=O)N3C)C1` (stereo not drawn): the Potency result is “inactive”.

As to `CCCn1c(=O)c2[nH]c(-c3ccc(OCC(=O)NCCN)cc3)nc2n(CCC)c1=O`, the Potency is 14.1 µM (active) and the activity, negative = inhibition was 32.3% [at 12.7 µM] (inactive).

As to `COc1cccc(C(=O)Nc2nnc(S(=O)(=O)N3CCCCC3)s2)c1`, the Potency result was “inactive”.

As for `COc1ccc(CCNC(=O)CCc2ccccc2O)cc1OC`, the activity, negative = inhibition was 7.03% [at 0.501 µM] (inactive).

For the compound `COc1ccc(NC(=O)Cn2c(=O)cc(C)c3c(C)nn(-c4cccc(Cl)c4C)c32)cc1OC`, the Potency entry was “inactive”.

On to `COc1ccc(Cc2nc3ccc(C(=O)NCc4ccccc4Cl)cc3o2)cc1`, for which the Potency entry was “inactive”.

Consider `COc1cccc(OC)c1C(=O)Nc1nnc(C(C)C)s1`, for which the activity, negative = inhibition is -41.9% [at 102 µM] (inactive).

As for `CC(C)CN(Cc1c(O)ccc2c(=O)c(-c3ccccc3)coc12)CC(C)C`, the Potency entry was “inactive”.

For `COc1cc(-c2nnn(CC(=O)NCc3ccccc3)n2)cc(OC)c1OC`, the Potency result was “inactive”.

As for `CSc1ccccc1NC(=O)C(C)N1C(=O)c2ccccc2S1(=O)=O` (stereo not drawn), the activity, negative = inhibition is 9.9% [at 102 µM] (inactive).

Take `O=C(COC(=O)CCCN1C(=O)c2cccc3cccc(c23)C1=O)NC1CCS(=O)(=O)C1` (stereo not drawn): the Potency result was “inactive”.

On to `Cc1ccc(-c2nn(CCC(=O)Nc3ccc(OC(F)(F)F)cc3)c(=O)c3ccccc23)cc1`, for which the Potency result was “inactive”.

Take `O=c1cc(CO)oc(C(Nc2cccc(C(F)(F)F)c2)c2ccccn2)c1O` (stereo not drawn): the Potency was 1.26 µM (active).

`O=C(O)c1cccc(N2C(=O)Nc3ccccc3N2O)c1`: the Potency entry is “inactive”.

Take `CCc1nn(CC(=O)NCC(C)c2ccccc2)c(=O)c2cc3occc3n12` (stereo not drawn): the Potency result was “inactive”.

As to `S=C(Cc1ccc(Cl)cc1)N1CCOCC1`, the Potency is 14.1 µM (active).

`COC(=O)C1=CO[C@@H](O[C@@H]2O[C@H](CO)[C@@H](O)[C@H](O)[C@H]2O)C2C1C[C@H](O)[C@@H]2C` (stereo partly drawn): the activity, negative = inhibition was 1.46% [at 2.33 µM] (inactive).

As for `Cc1ccc(NCc2n[nH]c(=S)n2-c2ccccc2)cc1Cl`, the Potency is 22.4 µM (active).

As to `CC1=C/C(=N\OS(=O)(=O)c2ccccc2)C=CC1=O`, the Potency was 2.51 µM (active).

As to `CCOc1ccc(NC(=O)c2c(NC(=O)Cc3ccccc3)sc3c2CCCCC3)cc1`, the Potency was 1.12 µM (active).

Turning to `O=C(NCc1cn2ccsc2n1)Nc1ccc(Cl)cc1`, the Potency result was “inactive”.

These data come from PubChem BioAssay AID504332 (National Center for Advancing Translational Sciences (NCATS), 2011).
